Five molecules from the supplement of paper PMC10105736 can be followed below.

Values without a mark were called inactive.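 The calls were made as follows: active = MAPPIT score above the 99th percentile of random reference set scores in the same batch; inactive = at or below it.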

What all share (test): MAPPIT interaction score (arbitrary units); higher = stronger binary interaction signal, active = hit call of the paper
The target in assay [1] is RpS21. The note with it: MAPPIT configuration: N-N; pair source set: DPIM.
The target in assay [2] is RpS5a. The note with it: MAPPIT configuration: N-N; pair source set: Curagen_high_conf.
The target of assay [3] is RpS29. The note with it: pair source set: RRS.
Assay [4] has as its target RpS3. The note with it: MAPPIT configuration: N-N; pair source set: Curagen_low_conf.
In assay [5] the target is msl-3. The following applies: MAPPIT configuration: N-N; pair source set: DPIM.
Assay [6] has as its target Rpn6. The note with it: pair source set: Lit-BM-16.
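Also: HEK293T cells with Epo stimulation, STAT-responsive firefly luciferase reporter, fold induction versus unstimulated cells divided by the larger fold induction of two negative controls lacking either bait or prey.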

B1: l(2)gl (protein)
chain: MLKFIRGKGQQPSADRHRLQKDLFAYRKTAQHGFPHKPSALAYDPVLKLMAIGTQTGALKVFGQPGVELYGQHTLLNNSASELNVQLLEWVYGTGRILSLTAANQLILWEPVGATLLPIKTLPFDGKLKKVSSLCCSLSKDLLWIGTEGGNIYQLDLHTFTIKEPVIYHDVVLEQVPPAYKLNPGAIESIRQLPNSPSKLLVAYNRGLCVLWDFESASVQRAYIAPGHGQSVGLTVNFEGSEFTWYHADGSYATWSIDNPEPPSNVNYVPYGPDPCKSINRLYKGKRRSNDVIVFSGGMPRSAYGDHNCVSVHASDGHKVCLDFTSKVIDFFVTFENNRDVAEVLVVLLEEELCAYDLTDPNICAIKAPYLHSVHASAVTCNYLASEVVQSVYESILRAGDEQDIDYSNISWPITGGTLPDNLEESVEEDATKLYEILLTGHEDGSVKFWDCTGVLLKPIYNFKTSSIFGSESDFRDDAAADMSAEQVDEGEPPFRKSGLFDPYSDDPRLAVKKIAFCPKTGQLIVGGTAGQIVIADFIDLPEKVSLKYISMNLVSDRDGFVWKGHDQLNVRSNLLDGEAIPTTERGVNISGVLQVLPPASITCMALEASWGLVSGGTAHGLVLFDFKNFVPVFHRCTLNPNDLTGAGEQLSRRKSFKKSLRESFRKLRKGRSTRTNQSNQVPTTLEARPVERQIEARCADDGLGSMVRCLLFAKTYVTNVNITSPTLWSATNASTVSVFLLHLPPAQTAATAVPSASGNAPPHMPRRISAQLAKEIQLKHRAPVVGISIFDQAGSPVDQLNAGENGSPPHRVLIASEEQFKVFSLPQLKPINKYKLTANEGARIRRIHFGSFSCRISPETLQSMHGCSPTKSTRSHGDGEADPNISGSLAVSRGDVYNETALICLTNMGDIMVLSVPELKRQLNAAAVRREDINGVSSLCFTNSGEALYMMSSSELQRIALATSRVVQPTGVVPVEPLENEESVLEENDAENNKETYACDEVVNTYEIKNPSGISICTRPAEENVGRNSVQQVNGVNISNSPNQANETISSSIGDITVDSVRDHLNMTTTTLCSINTEETIGRLSVLSTQTNKASTTVNMSEIPNINISNLEDLESKRNTTETSTSSVVIKSIITNISHEKTNGDNKIGTPKTAPEESQF
Regarding B1, the MAPPIT interaction score in assay [1] was 0.14.

B2: Vm32E (protein)
chain: MQIVALTLVAFVAIAGASCPYAAPAPAYSAPAASSGYPAPPCPTNYLFSCQPNLAPAPCAQEAPAYGSAGAYTEQVPHYVGSPNREQLQQFHQRIGMAALMEELRGLGQGIQGQQY
B2: the MAPPIT interaction score in assay [2] is 0.177.

B3: Cog8 (protein)
chain: MDFPDKMDLENERVLKLIFPDGVPDNLRGNPELDNYLAKLGTCKVEQLKKEQTRLAEEARTILEQTQDLAISNYRTFITTAENSRSIFSEFLRSEQQLDTLVSKLPDLSVQCERFLQDSAELNEQRRLNSITLQKNAQLLEVLELPQLMERCIREGRYEEALELAAYATRLGQHQGHIPVVTSIVRSVEALWHNMLVQLVAQLRTDLQLPKCLQIVGYLRRMQAFGDNELRLKFLQARDAWLTSCLEAIPTADAQQHLSKTIEITRINLFNIITQYRAIFPEDEGTLKTQSSLRPLQGVSCNGDRLFQAWLHNKISDFLQTLERDLQLGVGSVETVLGQCMYFGLSFSRVGADFRALMAPIFVGVIRRRFESSVEQVDEQFERELERFTLINKVALHSHARKQVDPEQESYAPPEALLDFYPLAALCNGYLSALNELRLCAPLALATDVTRCLQHSLQQAAQRVLAFYRQEQQAFAGSEREAFVRLCSCLAYDLVPYIQRCIHGVFPPQSLTVHLGISLLQLEQQQLTYLQQTRILEPLKHLLPTKALVQPQDKVMEAKPSAGVPVTAEG
B3: the MAPPIT interaction score in assay [3] (MAPPIT configuration: N-C) was 0.627; in assay [3] (MAPPIT configuration: N-N) it was -0.265.

B4: mts (protein)
chain: MEDKATTKDLDQWIEQLNECNQLTETQVRTLCDKAKEILSKESNVQEVKCPVTVCGDVHGQFHDLMELFRIGGKSPDTNYLFMGDYVDRGYYSVETVTLLVALKVRYRERITILRGNHESRQITQVYGFYDECLRKYGNANVWKYFTDLFDYLPLTALVDGQIFCLHGGLSPSIDSLDHIRALDRLQEVPHEGPMCDLLWSDPDDRGGWGISPRGAGYTFGQDISETFNNTNGLTLVSRAHQLVMEGYNWCHDRNVVTIFSAPNYCYRCGNQAALMELDDSLKFSFLQFDPAPRRGEPHVTRRTPDYFL
As for B4, the MAPPIT interaction score in assay [4] is 0.284; in assay [5] it was 1.55.

B5: alien (protein)
chain: MSDNDDDFMCDDDEDYGLEYSEDSNSEPDVDLENQYYNSKALKEEEPKAALASFQKVLDLENGEKGEWGFKALKQMIKINFRLCNYDEMMVRYKQLLTYIKSAVTRNHSEKSINSILDYISTSKNMALLQNFYETTLDALRDAKNDRLWFKTNTKLGKLYFDRSDFTKLQKILKQLHQSCQTDDGEDDLKKGTQLLEIYALEIQMYTVQKNNKKLKALYEQSLHIKSAIPHPLIMGVIRECGGKMHLREGEFEKAHTDFFEAFKNYDESGSPRRTTCLKYLVLANMLMKSGINPFDSQEAKPYKNDPEILAMTNLVNSYQNNDINEFETILRQHRSNIMADQFIREHIEDLLRNIRTQVLIKLIRPYKNIAIPFIANALNIEPAEVESLLVSCILDDTIKGRIDQVNQVLQLDKINSSASRYNALEKWSNQIQSLQFAVVQKMA
As for B5, the MAPPIT interaction score in assay [6] (MAPPIT configuration: N-C) was 4.99 (active); in assay [6] (MAPPIT configuration: N-N), 0.207.
